From PubChem
sPLA2-III inh = Blocks human group III sPLA2 activity; Q9NZ20; QFRET BODIPY PC-A2 liposome hydrolysis, fluorescence; inhibition, % at 12.2 µM; hit rate 0.56% among 370,000; AID 743126;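 active = inhibition above mean plus 3 SD of compounds lying within the high and low control bounds, cut at about 19% in these data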
APOBEC3A inh = blocks human APOBEC3A ssDNA deamination. P31941. recombinant A3A, FAM/TAMRA ssDNA deamination fluorescence. inhibition, % at 20 µM. hit rate 0.41% among 330,000. AID 493011;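 active = at least 40% inhibition at 20 µM here, with at most 30% in a related deaminase screen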
Target sequence (P31941 whole entry, looked up): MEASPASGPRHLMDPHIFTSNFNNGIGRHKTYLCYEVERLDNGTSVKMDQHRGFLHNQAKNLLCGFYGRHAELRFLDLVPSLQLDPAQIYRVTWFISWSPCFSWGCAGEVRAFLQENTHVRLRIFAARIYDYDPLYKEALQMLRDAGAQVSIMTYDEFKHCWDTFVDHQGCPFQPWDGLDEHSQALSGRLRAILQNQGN
A3G deaminase = blocks human APOBEC3G single-stranded DNA deamination | Q9HC16 | recombinant A3G, ssDNA deamination FAM/TAMRA fluorescence | inhibition, % at 20 µM | hit rate 0.28% among 330,000;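 active = inhibition of at least 40% at 20 µM, with no more than 30% in the related APOBEC3A deaminase screen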
Target sequence (Q9HC16 whole entry, looked up): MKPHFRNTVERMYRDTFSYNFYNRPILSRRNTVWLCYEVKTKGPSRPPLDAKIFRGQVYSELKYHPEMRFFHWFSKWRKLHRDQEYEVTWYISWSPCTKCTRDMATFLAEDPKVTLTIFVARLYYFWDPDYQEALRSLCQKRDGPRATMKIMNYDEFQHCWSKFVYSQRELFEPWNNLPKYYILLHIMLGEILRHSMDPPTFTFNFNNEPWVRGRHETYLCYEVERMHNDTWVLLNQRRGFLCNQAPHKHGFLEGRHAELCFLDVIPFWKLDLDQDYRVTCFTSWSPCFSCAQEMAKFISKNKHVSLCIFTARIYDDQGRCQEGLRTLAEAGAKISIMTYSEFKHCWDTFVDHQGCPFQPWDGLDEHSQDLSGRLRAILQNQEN
NALP1 yeast inh = blocks the NALP1 inflammasome reconstituted in yeast; S. cerevisiae NALP1/ASC/caspase-1 growth, X-gal OD620, 72 h; AID 2071; inhibition, % at 10 µM; hit rate 0.61% among 280,000; in the data active = inhibition mostly above about 24%, no sharp cut-off; inactive = mostly below about 32%
Fh CTSL1 inh = cathepsin L1 inhibition, PFM18AAP counter-screen | recombinant F. hepatica cathepsin L1, Z-Leu-Arg-MCA fluorescence | inhibition, % at 5.96 µM | hit rate 0.49% among 300,000 | AID 1906;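 active = inhibition above the mean of all tested compounds plus 3 SD, set per screening campaign, cut at about 17% in these data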
A number is an active result; n = inactive; x = no result given. Rows were chosen to be rich in hits. Some 2% of all compounds tested hit in one or more screens of this group.

SMILES	sPLA2-III inh	APOBEC3A inh	A3G deaminase	NALP1 yeast inh	Fh CTSL1 inh
CC1(C)C(=O)N(c2ccccc2)C1c1ccccc1O (stereo not given)	n	n	n	n	n
Cc1nn(-c2ccccc2)c(N2CCCC2)c1/C=C1\N=C(c2ccc(F)cc2)OC1=O	n	n	n	n	70
CC(C)[C@H](NC(=O)c1ccccc1)C(=O)OCc1nnc(-c2ccccc2)o1	n	n	n	n	n
COc1ccc(N2C(=O)C(C)(C)C2c2c(O)ccc3ccccc23)cc1 (stereo not given)	n	n	n	n	16.9
Nc1ccc(N=Nc2ccccc2)c(N)n1	23.0	n	n	n	n
COc1ccc(N(/N=C2\Sc3ccccc3C2=O)C(C)=O)cc1	n	x	x	n	x
CN(C)CCCN(C(=O)CCOc1ccccc1)c1nc2c(F)cccc2s1	n	x	x	52	x
O=C(Cn1nnc(-c2ccccc2F)n1)Nc1ccc(F)cc1F	n	x	x	x	x
O=C(NNC(=S)Nc1ccc(F)c(Cl)c1)c1ccccc1Br	25.7	n	n	n	n
Cc1cc(C)n2nc3ccccc3c2n1	n	n	n	25	n
Cc1ccnc(NC2CCCCC2)c1	n	n	n	21.0	n
CCCCn1nnc(NC(=O)c2ccc(-c3ccccc3[N+](=O)[O-])o2)n1	n	n	n	30	n
CC(Sc1nnc(-c2ccco2)n1C)C(=O)N1C(C)CCCC1C (stereo not given)	n	n	n	36	n
COc1cccc(NC(=O)C23CCC(C)(C(=O)O2)C3(C)C)c1 (stereo not given)	n	n	n	39	n
CC(=O)N1CC=CC1(CC(C)C)C(=O)NCc1cc(F)cc(C(F)(F)F)c1 (stereo not given)	n	n	n	n	54.6
O=C(NC(O)C(=O)c1ccccc1)c1ccc(F)cc1 (stereo not given)	n	n	n	n	18
Cc1ccccc1CS(=O)(=O)Cc1ccc(C(=O)Nc2cccc(C)c2C)o1	n	x	x	x	x
COc1ccc(CN2C3=NC(c4ccccc4)CC(=O)N3/C(=C\c3ccccc3)C2c2ccccc2)c(OC)c1 (stereo not given)	n	x	x	x	x
CCCCCc1ccc(NC(=O)OCCCN2CCC3(CCC(c4ccccc4)CC3)C2=O)cc1 (stereo not given)	n	x	x	x	x
O=S(=O)(Cc1cc(N2CCOCC2)nc(-c2ccccn2)n1)c1ccccc1	n	n	n	22	n
O=C(/C=C/c1cccc([N+](=O)[O-])c1)c1ccco1	n	n	n	47	n
O=C(CNC(=S)N(CCCN1CCOCC1)Cc1cccs1)NCCCN1CCOCC1	n	n	n	n	n
Cc1ccc(C2=N/C(=C\c3c(C)nn(-c4ccccc4)c3N3CCCC3)C(=O)O2)cc1	n	n	n	n	55
Cc1cc(NC2CCCCC2)nc2ccccc12	n	n	n	n	n
CC1CN(c2nc3ccccc3nc2SCC(=O)N2CCN(S(=O)(=O)c3ccccc3)CC2)CC(C)O1 (stereo not given)	n	x	x	x	x
SMILES	sPLA2-III inh	APOBEC3A inh	A3G deaminase	NALP1 yeast inh	Fh CTSL1 inh
O=C(NCCN1CCOCC1)c1ccc2c(c1)N(Cc1ccccc1)C(=O)CS2	n	n	n	n	32.0
CN(C)[C@@H]1CCN(c2cccc3c2S(=O)(=O)N2CC[C@@H](C2)O3)C1	n	x	x	x	x
C/C(=N\NC(=O)Cc1cc(=O)[nH][nH]1)c1ccc([N+](=O)[O-])cc1	n	x	x	x	x
O=C(N[C@@H](Cc1ccccc1)C(=O)Nc1ccc(F)cc1)C1CCNCC1	n	n	n	n	n
CCNC(=S)NNC(=O)CSc1nnc(-c2ccccc2)n1-c1ccc(Cl)cc1	n	x	x	x	x
CC(C)/C=C1\CC/C(=C\c2cccnc2)C1=O	n	n	n	n	n
Cc1cc(N2C(=O)C(O)=C(C(=O)c3ccc(C)o3)C2c2cccc(Cl)c2)no1 (stereo not given)	n	x	x	x	x
CN(C)S(=O)(=O)Nc1ccc(NS(=O)(=O)N(C)C)c(S(=O)(=O)c2ccccc2)c1	n	n	n	27	n
CN(CCOC(=O)c1cc2ccccc2o1)C1CN(Cc2cn(Cc3ccccc3F)nn2)S(=O)(=O)C1 (stereo not given)	n	x	x	x	x
CC(=O)N1CCc2cc(S(=O)(=O)NC(Cc3ccccc3)C(=O)Nc3cc(C)ccn3)ccc21 (stereo not given)	n	n	n	38.2	n
Cc1nc(N2CCN(c3ccccn3)CC2)c2c(C)c(C(=O)Nc3c(C)cc(Br)cc3C)sc2n1	n	n	n	n	19
COc1ccc(C=Nn2c(-c3ccccc3F)n[nH]c2=S)cc1OCc1ccccc1	n	x	x	x	x
COC(=O)c1ccc(COc2ccc(/C=C(\C#N)c3nc4ccccc4[nH]3)cc2OC)o1	n	n	n	n	n
Cc1c[nH]c2cccc(-c3ccc(OCc4ccccc4)cc3)c12	n	x	x	x	x
Nc1cc2nsnc2cc1Br	n	n	n	n	113.6
CCSc1nnc2n1C(C)(C)Cc1ccccc1-2	n	n	n	n	n
COc1cccc(N=Cc2nc(-c3ccccc3)oc2OC(C)=O)c1	n	n	n	n	28
CCCOc1ccc(C(=O)C(CN2CCCC2)c2ccccc2)cc1 (stereo not given)	n	x	x	60	n
Nc1[nH]c2ccccc2c1C(=O)NC1CC1	n	x	x	x	x
O=c1[nH]cnc2sc3c(c12)CCN(Cc1ccccc1)C3	n	n	n	n	n
Clc1ccc(/C(Cc2nc3ccccc3[nH]2)=N\Nc2ccccc2)cc1	n	n	n	28.5	n
COc1ccc(OC)c(S(=O)(=O)N2CCCC(C(=O)Nc3c(C)n(C)n(-c4ccccc4)c3=O)C2)c1 (stereo not given)	n	x	x	x	x
Cc1ccc(S(=O)(=O)N(CCc2ccccc2)CC(=O)N2CCOCC2)cc1	n	x	x	x	x
Cc1noc(C)c1COC(=O)[C@@H](NC(=O)c1ccccc1)C(C)C	n	n	n	23.7	n
Cc1cccc(C)c1NC(=O)CN(C)C(=O)Cn1c(=O)cnc2ccccc21	n	n	n	30	n
SMILES	sPLA2-III inh	APOBEC3A inh	A3G deaminase	NALP1 yeast inh	Fh CTSL1 inh
O=C(NCCN1CCOCC1)c1ccc2c(c1)N(Cc1ccc(Cl)cc1)C(=O)CS2	n	n	n	n	n
Cc1ccc(S(=O)(=O)N2C(=O)CCC2C(=O)NCc2ccco2)cc1 (stereo not given)	n	n	n	40	n
Cc1cc(/C=N/NC(N)=S)c(C)n1-c1cccc(Cl)c1	n	n	n	n	n
CCC(NC(=O)c1ccc2c(c1)c(C)c(C)n2Cc1ccc(-c2ccccc2C#N)cc1)c1ccccc1 (stereo not given)	n	x	x	x	x
N#Cc1nccnc1S(=O)(=O)c1cccs1	n	n	n	23.4	n
COc1cccc(CNCc2ccc(OC)cc2OC)c1	n	n	n	n	n
CCN1CCN(C(=S)Nc2ccc(Cl)c(Cl)c2)CC1	n	n	n	51	n
CCCOc1ccc(C(=O)N/N=C/c2ccc(-c3ccc(S(=O)(=O)Nc4ncccn4)cc3)o2)cc1	n	n	n	42.7	n
O=C(c1ccc(Cl)cc1)C(CN1CCCC1)c1ccccc1 (stereo not given)	n	n	n	43	n
O=C(CSc1nc2ccccc2[nH]1)NN=Cc1c(F)cccc1Cl	n	x	x	x	x
